The list is not random: actives were taken first. Their share in the collection is about 5.8%.
VP16 counter: VP16 counterscreen qHTS for inhibitors of ROR gamma transcriptional activity; Drosophila S2 Gal4-VP16 UAS-luciferase, luminescence, 20 h; Potency, µM (titrated, usually from 53.6 µM), actives largely listed as inhibitors; 3.5% of 310,000 active;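 note: Gal4-VP16 expression switched on by copper sulfate through the metallothionein promoter; nearly all actives have a fitted effect of over 50% in size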
RORg inh: qHTS for inhibitors of ROR gamma transcriptional activity | Nuclear receptor ROR-gamma (Mus musculus), P51450 | Drosophila S2 Gal4-RORgamma UAS-luciferase reporter, 20 h | Potency, µM (doses to about 53.6 µM), usual class: inhibitors | 5.4% of 310,000 active; note: nearly all actives have a fitted effect of over 60% in size
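ROR gamma transcriptional activity was tracked as Gal4-UAS luciferase output in stably transfected Drosophila Schneider cells, with compound added 1 hr before 700 uM copper sulfate induction and a 20 hr ambient-temperature incubation.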
uPA generation: qHTS for Inhibitors of Cell Surface uPA Generation; AID 540303, 2011; cell surface uPA generation assay, qHTS; 0.31% of 330,000 active; Potency, µM (series often up to 38.3 µM), actives largely listed as inhibitors; active = well fitted inhibition curve with a large enough effect; inconclusive = small, poorly fitted or top-dose-only effect; inactive = no such curve, though single readings can be large or run the other way; tested in mouse RAW 264.7 cells; note: nearly all actives have a fitted effect of over 55% in size
TRPV1 potentiator: HTS Assay for Compounds that Act as Potentiators of the Vanilloid Receptor 1 | Transient receptor potential cation channel subfamily V member 1 (Homo sapiens), Q8NER1 | TRPV1-expressing cells, Fluo-8 calcium influx, capsaicin EC20 potentiation | potentiation, % at 8.33 µM | 0.02% of 320,000 active | AID 540277, 2011; in the data active = potentiation above about 80%; inconclusive = between about 30% and that limit
Target sequence (Q8NER1 whole entry, looked up): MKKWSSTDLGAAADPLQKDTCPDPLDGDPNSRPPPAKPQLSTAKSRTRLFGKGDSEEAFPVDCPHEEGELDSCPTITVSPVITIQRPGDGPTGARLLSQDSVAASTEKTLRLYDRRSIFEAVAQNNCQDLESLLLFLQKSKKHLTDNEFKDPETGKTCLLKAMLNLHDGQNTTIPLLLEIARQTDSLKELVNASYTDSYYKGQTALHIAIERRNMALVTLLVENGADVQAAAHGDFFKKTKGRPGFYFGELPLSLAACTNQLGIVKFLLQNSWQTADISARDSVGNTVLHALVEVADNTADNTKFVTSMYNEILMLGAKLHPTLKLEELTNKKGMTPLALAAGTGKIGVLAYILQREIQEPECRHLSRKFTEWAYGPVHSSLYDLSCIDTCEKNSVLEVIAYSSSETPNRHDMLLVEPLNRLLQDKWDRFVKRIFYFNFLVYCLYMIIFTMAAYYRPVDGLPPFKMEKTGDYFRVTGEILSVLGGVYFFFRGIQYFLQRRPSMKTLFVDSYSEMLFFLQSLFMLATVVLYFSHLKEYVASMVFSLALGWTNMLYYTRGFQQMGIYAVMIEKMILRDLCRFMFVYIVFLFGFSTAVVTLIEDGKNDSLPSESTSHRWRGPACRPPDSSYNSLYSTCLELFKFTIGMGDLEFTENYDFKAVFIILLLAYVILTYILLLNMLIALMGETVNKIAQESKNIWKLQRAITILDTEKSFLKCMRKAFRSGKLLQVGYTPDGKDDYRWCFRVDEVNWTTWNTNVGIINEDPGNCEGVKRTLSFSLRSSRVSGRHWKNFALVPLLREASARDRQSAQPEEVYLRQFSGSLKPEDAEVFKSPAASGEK
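TRPV1-expressing cells were cultured overnight at 35.5C and loaded with Fluo-8 calcium dye for 40 to 90 min at room temperature. After a 10 s baseline, compound was added and calcium influx was read kinetically for 3 min (ex 480/em 520 nm).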
TRPV1 agonist: HTS Assay for Compounds that Act as Agonists of the Vanilloid Receptor 1. TRPV1-expressing cells, Fluo-8 calcium influx, agonist mode. activation, % at 8.33 µM. 0.19% of 320,000 active; in the data active = activation above about 80%; inconclusive = between about 30% and that limit
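TRPV1-expressing cells were cultured overnight at 35.5C and loaded with Fluo-8 calcium dye for 40 to 90 min at room temperature. After a 10 s baseline, compound was added and calcium influx was read kinetically for 3 min (ex 480/em 520 nm).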
Large screens that a line does not name were inactive. Unless noted, calls come from the whole dose curve; as a rule, active = well fitted curve in the direction sought with a large enough effect; inconclusive = small, poorly fitted or top-dose-only effect, or another doubt; inactive = no such curve, though single readings can be large; an effect the other way counts as inactive or inconclusive.

CC(C)CC(=O)Nc1ccc2oc(-c3cccnc3)nc2c1	uPA generation inconclusive
O=C(CNC(=O)c1ccccc1)N/N=C/c1cc(Br)ccc1O	VP16 counter 7.1µM, RORg inh 2.5µM
CN(Cc1ccccc1)S(=O)(=O)c1cccc2nsnc12	none
O=C(NC1=C(Nc2ccc(Cl)cc2)C(=O)c2ccccc2C1=O)c1ccccc1	VP16 counter inconclusive, RORg inh 14µM, TRPV1 agonist inconclusive
COC(CNC(=O)CNC(=S)N(Cc1ccccc1)Cc1cccnc1)OC	none
CC1(C)CC(=O)C(C=Nc2cc(C(=O)c3ccccc3)ccc2N)=C(O)C1	VP16 counter inconclusive, RORg inh 7.9µM
NCC[C@H](O)C(=O)N[C@@H]1C[C@H](N)[C@@H](O[C@H]2O[C@H](CN)CC[C@H]2N)[C@H](O)[C@H]1O[C@H]1O[C@H](CO)[C@@H](O)[C@H](N)[C@H]1O	none (no result: uPA generation, TRPV1 potentiator, TRPV1 agonist)
S=C(NCc1ccc(Cl)cc1)Nc1ccc(Cl)cc1Cl	VP16 counter 11.2µM, RORg inh 11.2µM, TRPV1 agonist inconclusive
CCn1c(=O)c2sccc2n(Cc2ccccc2)c1=O	none
FC(F)(F)c1cccc(NCc2n[nH]c(=S)n2C2CCCCC2)c1	RORg inh 4.5µM
CCCn1c(=O)c(-c2nc3ccccc3[nH]2)c(O)c2ccccc21	VP16 counter 2µM, RORg inh 0.5µM (no result: uPA generation)
COc1ccc(NC(=O)CCCc2ccccc2)cc1OC	none
N#CCCn1cc(/C=N/NC(=O)c2ccncc2)c(-c2ccc(F)cc2)n1	none
O=C(NC(=S)Nc1ccccc1N1CCCCC1)c1ccco1	VP16 counter 4µM, RORg inh 3.2µM
Cc1nc2ccccc2n1C1CC(=O)N(Cc2ccccc2)C1=O (stereo not drawn)	VP16 counter 6.3µM
CN=c1scc(C)n1/N=C/c1cc(Br)c(O)c(Br)c1	none
COc1cc(NC(=O)Cn2ncc(Cl)c(Cl)c2=O)c(C)cc1[N+](=O)[O-]	VP16 counter 7.1µM, RORg inh 2µM
COc1ccc(/C=C/C(=O)Nc2ccccc2C(F)(F)F)cc1OC	none
COc1cccc(/C=N/NC(=O)CNC(=O)c2cccs2)c1O	VP16 counter 11µM, RORg inh 3.2µM
CN(C)CCCNC(=O)C[C@H]1C[C@H](C(=O)N2CCOCC2)[C@@]2(C)c3[nH]c4cc(CCC(=O)N(C)C)ccc4c3CCN2C1=O	none (no result: VP16 counter, RORg inh, TRPV1 potentiator, TRPV1 agonist)
Cc1ccc(Cc2cnc(NC(=O)c3cccs3)s2)cc1	VP16 counter 8.9µM, RORg inh 3.5µM, TRPV1 agonist inconclusive
COC(=O)[C@H](CCSC)NC(=O)C/C=C\[C@@H](C)[C@@H](CO)OC	none (no result: uPA generation, TRPV1 potentiator, TRPV1 agonist)
CC1=CC(C)(C)NC(=S)N1c1ccc(Cl)cc1	none (no result: VP16 counter, RORg inh, TRPV1 potentiator, TRPV1 agonist)
CC1NC(=S)N(C2CCCCC2)C1=O (stereo not drawn)	RORg inh 11µM
N/C(Cc1ccc(Cl)cc1Cl)=N\OC(=O)c1cccs1	VP16 counter inconclusive, RORg inh 12.6µM
CN=C1S/C(=C\c2cc(C)n(-c3ccccc3F)c2C)C(=O)N1C	VP16 counter 18µM, RORg inh inconclusive, TRPV1 agonist inconclusive (no result: uPA generation)
CCCCNC(=S)N/N=C/c1cccc(OCC)c1O	VP16 counter 12.6µM, RORg inh 4.47µM
COc1ccc(CC2S/C(=N/N=C/c3ccc(O)cc3)NC2=O)cc1 (stereo not drawn)	none
Cc1ccccc1-n1sc2cc(F)ccc2c1=O	VP16 counter 2.82µM, RORg inh 3.16µM
Cc1ccc(S(=O)(=O)Nc2ncnc3sc(C)c(C)c23)cc1	none (no result: VP16 counter, RORg inh)
O=C(NC(=S)NC1CCN(Cc2ccccc2)CC1)c1ccc(F)cc1	VP16 counter 11µM, RORg inh 7.1µM
CCOc1ccc(C(=O)NC(=S)Nc2ncccc2C)cc1[N+](=O)[O-]	none
O=C(Nc1nc(-c2ccc(S(=O)(=O)N3CCOCC3)cc2)cs1)c1ccccc1	none
CCCC[C@@H]1C[C@H]1C(NC(=O)c1cccs1)c1ccccc1C(F)(F)F (stereo partly drawn)	none (no result: uPA generation, TRPV1 potentiator, TRPV1 agonist)
O=C(CSc1cccc2cccnc12)N/N=C/c1ccc(O)cc1	none
CN(CCCC1CCCC1)C(=O)CC1C(=O)NCCN1Cc1ccc(F)cc1 (stereo not drawn)	none
CC(C)OCCCNC(=S)NNC(=O)c1ccc(Cl)c(Cl)c1	VP16 counter inconclusive, RORg inh 14µM, TRPV1 potentiator inconclusive
O=S(=O)(Nc1cccnc1)c1cccc2ccccc12	none (no result: VP16 counter, RORg inh, uPA generation)
O=C(Cn1c(=S)[nH]c2ccccc21)c1ccccc1	VP16 counter inconclusive, RORg inh 10µM
O=C1NCCCC1C(=O)N/N=C/c1ccccc1 (stereo not drawn)	none
CC1(C)CC(=O)C2=C(C1)Nc1ccccc1S2	none
COc1cccc(S(=O)(=O)Nc2ccc(C(=O)N3CCCCCC3)cc2)c1	VP16 counter 8.91µM, RORg inh 8.91µM
O=C(CCN1C(=O)/C(=C/c2cccs2)SC1=S)N1CCCCC1	VP16 counter inconclusive, RORg inh 11.2µM
CO[C@H]1COC(=O)[C@H](C)NC(=O)C/C=C\[C@@H](C)[C@H](OC)COC(=O)C/C=C\[C@@H]1C	none (no result: uPA generation, TRPV1 potentiator, TRPV1 agonist)
COc1ccc(C(=O)NCc2cc(C)nc3ccccc23)cc1	VP16 counter inconclusive, RORg inh inconclusive, uPA generation 7.1µM
O=C(/C=C/c1ccc(F)cc1)NCCCn1ccnc1	none
O=C(CNC(=O)c1ccccc1Br)N/N=C/c1cc(Br)ccc1O	VP16 counter 5µM, RORg inh 2.2µM, uPA generation inconclusive
CCOc1ccc(S(=O)(=O)n2c(C)nc3ccccc32)cc1	uPA generation 13µM
COc1ccc(CCNC(=O)C2CC(=O)N(c3ccc(C(C)(C)C)cc3)C2)cc1OC (stereo not drawn)	RORg inh inconclusive
COCc1cc(=O)[nH]c(SCCS(=O)(=O)c2ccc(Cl)cc2Cl)n1	uPA generation inconclusive, TRPV1 agonist inconclusive
CNC(=S)N(CCc1c(C)[nH]c2ccc(OC)cc12)Cc1cc(OC)c(OC)c(OC)c1	none
CCCCNc1nc(C)nc2c1nc(-c1ccccc1)n2CCCN(CC)CC	none (no result: uPA generation, TRPV1 potentiator, TRPV1 agonist)
COc1cc(NC(=S)NCCC(c2ccccc2)c2ccccc2)c(OC)cc1Cl	VP16 counter 3.2µM, RORg inh 5µM
O=C(CCC(=O)Nc1ccc(F)cc1)N/N=C/c1cc([N+](=O)[O-])ccc1O	RORg inh 10µM
CC1=CC(C)(C)NC(=S)N1CCO	none (no result: VP16 counter, RORg inh, TRPV1 potentiator, TRPV1 agonist)
CCOC(=O)c1ccc(N2CN(CCc3ccccc3)CNC2=S)cc1	VP16 counter inconclusive, RORg inh inconclusive
O=C(NC(=S)Nc1cccc(Cl)c1N1CCCCC1)c1ccco1	VP16 counter 7.1µM, RORg inh 4µM, TRPV1 agonist inconclusive (no result: uPA generation)
COc1ccc2[nH]c(C)c(CCNC(=S)Nc3cccc(C)c3)c2c1	VP16 counter 20µM, RORg inh 5µM, TRPV1 agonist inconclusive
COCc1c(C(=O)Nc2ccc3nc(N4CCOCC4)sc3c2)oc2ccccc12	none (no result: VP16 counter, RORg inh)
COc1cccc(N2CCN(C(=O)CNC(=O)c3sc4ccccc4c3Cl)CC2)c1	none

Screening data from PubChem.
